These results are taken from PubChem BioAssay (Tox21).

A short description of assay [1]: Nuclear factor erythroid 2-related factor 2/antioxidant responsive element (Nrf2/ARE) small molecule agonists: qHTS cell viability counter screen in human keratinocytes (AID 1919968; active = well fitted curve in the direction sought with a large enough effect in the repeat runs; an effect the other way counts as inactive or inconclusive; also: nearly all actives have a fitted effect of over 55% in size). A digest of the protocol:
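Stably transfected HaCaT (KeratinoSens), 1,500/well. Test agents in DMSO were applied for 23 h, 37 C/5% CO2. CellTiter-Fluor was incubated 1 h before the fluorescence read.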

Assay [2] can be described thus: Nuclear factor erythroid 2-related factor 2/antioxidant responsive element (Nrf2/ARE) small molecule agonists: luciferase reporter gene qHTS assay in human keratinocytes (AID 1919969). Also: nearly all actives have a fitted effect of over 35% in size. Background: A reporter such as luciferase makes a cellular process visible.
For assay [3], the target named is Gonadotropin-releasing hormone receptor (Homo sapiens) (UniProt P30968). Description: Human gonadotropin-releasing hormone receptor (GnRHR) small molecule agonists, calcium flux assay in GnRHR-HEK293 cells (AID 1920063). Also: nearly all actives have a fitted effect of over 35% in size. A digest of the protocol:
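Stable human GnRHR HEK293 line. 18 h plating, then calcium dye for 1 h at 37 C. Agonist-mode compound addition from DMSO stocks; fluorescence monitored 3 min.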

Assay [4] addresses KiSS-1 receptor (Homo sapiens) (UniProt Q969F8). In words: Human kisspeptin (KISS1R) small molecule agonists, calcium flux assay in KISS1R-HEK293 cells (AID 1920064; active = well fitted curve in the direction sought with a large enough effect in the repeat runs; an effect the other way counts as inactive or inconclusive). A digest of the protocol: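 After overnight (18 h) culture at 37 C/5% CO2, human KISS1R-HEK293 cells received calcium dye for 1 h, then test compound; emission at 540 nm (excitation 480 nm) was tracked for 3 min.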
Background: A change in cytosolic calcium serves as a functional read-out for many receptors and channels.

Assay [5] in a line: G protein-coupled receptor (GPCR) small molecule agonists, calcium flux assay: HEK293 wild type cell line counter screen (AID 1920065). A digest of the protocol: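 Following 18 h incubation at 37 C/5% CO2, plates got calcium dye for 1 h; compounds, ATP or DMSO were then pinned in and fluorescence followed kinetically (480/540 nm).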
Assay [6] in a line: p53 small molecule agonists, cell-based qHTS assay with human liver microsomes (AID 1963577).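 Also: p53 response element beta-lactamase reporter cells with liver microsomes plus NADPH.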 The procedure, abridged:
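Reporter activation was measured by LiveBLAzer fluorescence intensity in p53RE-bla cells, which had been exposed to compounds for 16 h at 37 C alongside 0.5 mg/mL human liver microsomes and 0.5 mg/mL NADPH (final concentrations).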
Background: qHTS replaces the single test concentration by a dilution series.

Assay [7] can be described thus: p53 small molecule agonists, cell-based qHTS assay with rat liver microsomes (AID 1963578). The procedure, abridged: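 Compound in DMSO added to p53RE-bla cells 5 h post-plating; rat microsomes/NADPH 0.5 mg/mL final; 16 h, 37 C; LiveBLAzer 2 h RT.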
Assay [8] in a line: p53 small molecule agonists, cell-based qHTS assay with human liver microsomes: qHTS cell viability counter screen (AID 1963579). Also: nearly all actives have a fitted effect of over 45% in size. The procedure, abridged:
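HLM-supplemented (0.5 mg/mL final) and NADPH-supplemented (0.5 mg/mL final) p53RE-bla cultures, 4,000 cells per well, were dosed with compounds in DMSO for 16 h at 37 C; luminescent ATP detection (CellTiter-Glo, 30 min, room temperature) quantified surviving cells.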

Assay [9] is described as follows: p53 small molecule agonists, cell-based qHTS assay with rat liver microsomes: qHTS cell viability counter screen (AID 1963580). Also: nearly all actives have a fitted effect of over 45% in size. The procedure, abridged: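 Cytotoxicity counter screen: intracellular ATP measured by CellTiter-Glo luminescence in the same wells as the beta-lactamase reporter read, on HCT-116 p53RE-bla cells exposed 16 h at 37 C to compounds with rat liver microsomes and NADPH, each 0.5 mg/mL final.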

The nature of assay [10]: p53 small molecule agonists, cell-based qHTS assay: qHTS cell viability counter screen (AID 1963581). Also: nearly all actives have a fitted effect of over 45% in size. A digest of the protocol:
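qHTS counter screen: 16 h compound exposure at 37 C of p53RE-bla HCT-116 cells (4,000 per well, seeded 5 h prior), cell viability by ATP luminescence.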

Assay [11] can be described thus: p53 small molecule agonists, cell-based qHTS assay (AID 1963582; active = well fitted activation curve with a large enough effect in the signal ratio in the repeat runs, not every such curve was filed as active; the % refers to the signal ratio). A digest of the protocol:
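Measured: fluorescence from cleaved LiveBLAzer substrate. System: p53RE-bla cells, 16 h compound treatment at 37 C, 2 h substrate step at room temperature.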

Assay [12] has as its target 5-hydroxytryptamine receptor 2A (Homo sapiens) (UniProt P28223). Description: 5-hydroxytryptamine receptor 2A (HTR2A) small molecule antagonists, cell-based qHTS assay (AID 1963586). Also: nearly all actives have a fitted effect of over 45% in size. A digest of the protocol: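 CHO cells stably expressing human HTR2A were plated for 18 h at 37 C, then loaded with calcium dye for 1 h. Compounds were preincubated 5 min at room temperature before DOI (4 nM solution) was added. Kinetic fluorescence was read for 3 min.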

For assay [13] the target is unchanged. In words: 5-hydroxytryptamine receptor 2A (HTR2A) small molecule agonists, cell-based qHTS assay (AID 1963587). Also: nearly all actives have a fitted effect of over 30% in size. Also: potency is read from the fitted curve at half-maximal effect. The procedure, abridged: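 CHO cells stably expressing human HTR2A, plated 18 h, loaded with calcium dye 1 h at 37 C. Agonist mode: compounds added and intracellular calcium fluorescence recorded kinetically for 2 min at 1 sec intervals.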
For assay [14], the target named is Muscarinic acetylcholine receptor M1 (Homo sapiens) (UniProt P11229). Description: Cholinergic receptor muscarinic 1 (CHRM1) small molecule antagonists, cell-based qHTS assay (AID 1963588). Also: nearly all actives have a fitted effect of over 40% in size. The procedure, abridged:
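Compounds were tested at 15 concentrations in three independent runs. Dye-loaded CHRM1-CHO cells were exposed 5 min at room temperature before stimulation by acetylcholine added at 50nM. Intracellular calcium was read kinetically on FDSS for 3 min.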

Assay [15] in a line: cAMP Responsive Elements (CRE) small molecule antagonists, cell-based qHTS assay (AID 1963591; active = well fitted inhibition curve with a large enough effect in the signal ratio in the repeat runs, not every such curve was filed as active; the % refers to the signal ratio). A digest of the protocol: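 Reporter line CRE-bla HEK 293T in dialyzed-FBS DMEM; cells preincubated 18 h, treated 3 h with compound plus NKH477 (0.25 uM final); LiveBLAzer FRET, 2 h RT.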
Assay [16] deals with Beta-2 adrenergic receptor (Homo sapiens) (UniProt P07550). Description: Adrenergic beta2 receptor (ADRB2) small molecule antagonists, cell-based qHTS assay (AID 1963592). Also: series mostly up to about 92 µM; nearly all actives have a fitted effect of over 50% in size. The procedure, abridged: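 Assay format: CHO-ADRB2 cells, 18-20hr seeding at 37C/5% CO2, then compound plus 1nM isoproterenol agonist mix for 0.5hr RT. Homogeneous time-resolved fluorescence cAMP detection after 1hr, expressed as 665/615 nm ratio.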

Assay [17] concerns the target D(2) dopamine receptor (Homo sapiens) (UniProt P14416). Description: Dopamine D2 receptor (DRD2) small molecule agonists, cell-based qHTS assay (AID 1963594). Also: nearly all actives have a fitted effect of over 35% in size. The procedure, abridged: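 HEK293 cells stably expressing human DRD2, pre-treated with PDE inhibitor Ro20-1724 (0.1 mM final) and compound 10 min at room temperature, then stimulated with NKH477 (200nM […]) for 30 min. cAMP read by HTRF (665/620 nm).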

For assay [18] the target is unchanged. Description: Dopamine D2 receptor (DRD2) small molecule antagonists, cell-based qHTS assay (AID 1963595; active = well fitted inhibition curve with a large enough effect in the signal ratio in the repeat runs, with a control signal flat; the % refers to the signal ratio). The procedure, abridged:
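Cells were plated and grown for 24 h at 37 °C. Ro20-1724 (0.1 mM final) went in first, then compound for 10 min. NKH477 (200 nM) with quinpirole (12 nM) followed for 30 min at RT, then HTRF detection reagents for 1 h.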

Assay [19] in a line: cAMP Responsive Elements (CRE) small molecule agonists, cell-based qHTS assay (AID 1963590). The procedure, abridged:
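Test agents in DMSO were incubated 3 h at 37 C/5% CO2 with CRE-bla HEK 293T cells seeded 18 h earlier; LiveBLAzer B/G FRET substrate was added and read after 2 h at room temperature.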

The target of assay [20] is Beta-2 adrenergic receptor (Homo sapiens) (UniProt P07550). Description: Adrenergic beta2 receptor (ADRB2) small molecule agonists, cell-based qHTS assay (AID 1963593).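 Also: CHO cells stably overexpressing human ADRB2.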 The procedure, abridged:
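CHO cells stably over-expressing ADRB2 were plated overnight at 37C, then dosed with compounds plus a stimulation mix containing 100uM IBMX and 25uM Ro-20-1724 for 0.5hr at room temperature. cAMP was measured by HTRF competition, 1hr.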

Inconclusive results are not listed. Where a structure was tested more than once in an assay, its records may differ in their call. The source made the active and inactive calls. Unless noted, calls follow the shape of the full dose curve.

Sequence of D(2) dopamine receptor (Homo sapiens) (P14416 whole entry, looked up): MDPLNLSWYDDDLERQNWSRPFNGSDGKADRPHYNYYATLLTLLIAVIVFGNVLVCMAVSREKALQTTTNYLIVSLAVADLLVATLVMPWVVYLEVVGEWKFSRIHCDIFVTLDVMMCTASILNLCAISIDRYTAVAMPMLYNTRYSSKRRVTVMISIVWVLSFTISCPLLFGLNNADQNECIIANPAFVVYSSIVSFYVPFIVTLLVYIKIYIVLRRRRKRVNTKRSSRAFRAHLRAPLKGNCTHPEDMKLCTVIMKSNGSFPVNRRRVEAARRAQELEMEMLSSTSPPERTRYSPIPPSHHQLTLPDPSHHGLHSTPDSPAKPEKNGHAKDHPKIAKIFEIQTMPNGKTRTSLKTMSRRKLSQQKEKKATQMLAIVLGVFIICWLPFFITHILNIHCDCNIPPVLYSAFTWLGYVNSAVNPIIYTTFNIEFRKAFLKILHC
Sequence of 5-hydroxytryptamine receptor 2A (Homo sapiens) (P28223 whole entry, looked up): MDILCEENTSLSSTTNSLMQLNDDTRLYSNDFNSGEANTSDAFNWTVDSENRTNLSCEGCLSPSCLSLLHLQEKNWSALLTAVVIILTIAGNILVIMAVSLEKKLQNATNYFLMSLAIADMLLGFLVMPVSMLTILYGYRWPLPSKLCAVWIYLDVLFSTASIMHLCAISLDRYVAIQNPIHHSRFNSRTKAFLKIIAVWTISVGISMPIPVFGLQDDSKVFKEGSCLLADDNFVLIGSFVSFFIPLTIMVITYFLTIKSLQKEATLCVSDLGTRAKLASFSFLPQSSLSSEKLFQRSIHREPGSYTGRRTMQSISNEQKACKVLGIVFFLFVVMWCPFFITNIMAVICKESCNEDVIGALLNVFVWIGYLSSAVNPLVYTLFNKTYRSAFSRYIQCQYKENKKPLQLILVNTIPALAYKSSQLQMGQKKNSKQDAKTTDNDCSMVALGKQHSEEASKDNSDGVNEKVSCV
Sequence of Muscarinic acetylcholine receptor M1 (Homo sapiens) (P11229 whole entry, looked up): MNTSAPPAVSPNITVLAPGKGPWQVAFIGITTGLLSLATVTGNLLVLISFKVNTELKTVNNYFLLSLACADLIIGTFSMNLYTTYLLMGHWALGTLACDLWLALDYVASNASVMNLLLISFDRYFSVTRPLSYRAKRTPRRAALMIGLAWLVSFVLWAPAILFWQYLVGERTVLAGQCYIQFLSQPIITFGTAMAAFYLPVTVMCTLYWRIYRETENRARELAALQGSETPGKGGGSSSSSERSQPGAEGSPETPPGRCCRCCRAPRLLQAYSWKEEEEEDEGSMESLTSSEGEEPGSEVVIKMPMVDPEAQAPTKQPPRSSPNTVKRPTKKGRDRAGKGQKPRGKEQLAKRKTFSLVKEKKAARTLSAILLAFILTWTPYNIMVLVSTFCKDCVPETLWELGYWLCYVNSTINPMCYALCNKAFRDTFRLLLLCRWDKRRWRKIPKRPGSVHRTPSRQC
Sequence of Gonadotropin-releasing hormone receptor (Homo sapiens) (P30968 whole entry, looked up): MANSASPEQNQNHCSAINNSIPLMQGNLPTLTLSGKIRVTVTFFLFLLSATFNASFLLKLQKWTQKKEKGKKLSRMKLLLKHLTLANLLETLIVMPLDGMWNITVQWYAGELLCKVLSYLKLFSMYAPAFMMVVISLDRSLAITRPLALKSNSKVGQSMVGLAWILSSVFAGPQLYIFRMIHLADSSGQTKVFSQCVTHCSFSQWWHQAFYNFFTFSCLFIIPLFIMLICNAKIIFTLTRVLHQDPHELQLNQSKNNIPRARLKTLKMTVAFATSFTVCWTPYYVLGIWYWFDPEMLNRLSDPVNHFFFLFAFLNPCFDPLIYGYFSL
Sequence of Beta-2 adrenergic receptor (Homo sapiens) (P07550 whole entry, looked up): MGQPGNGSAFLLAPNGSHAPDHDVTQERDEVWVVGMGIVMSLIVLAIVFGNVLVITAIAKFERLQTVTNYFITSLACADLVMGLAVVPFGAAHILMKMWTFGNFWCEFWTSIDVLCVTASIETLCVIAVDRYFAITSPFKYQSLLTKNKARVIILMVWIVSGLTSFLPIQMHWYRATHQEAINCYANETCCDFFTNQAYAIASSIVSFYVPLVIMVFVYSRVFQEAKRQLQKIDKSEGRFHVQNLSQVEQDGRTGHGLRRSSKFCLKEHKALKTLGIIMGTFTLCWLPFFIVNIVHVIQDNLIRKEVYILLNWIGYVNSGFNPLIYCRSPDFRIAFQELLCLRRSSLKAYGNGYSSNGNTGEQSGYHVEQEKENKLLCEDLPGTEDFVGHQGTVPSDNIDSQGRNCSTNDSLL
Sequence of KiSS-1 receptor (Homo sapiens) (Q969F8 whole entry, looked up): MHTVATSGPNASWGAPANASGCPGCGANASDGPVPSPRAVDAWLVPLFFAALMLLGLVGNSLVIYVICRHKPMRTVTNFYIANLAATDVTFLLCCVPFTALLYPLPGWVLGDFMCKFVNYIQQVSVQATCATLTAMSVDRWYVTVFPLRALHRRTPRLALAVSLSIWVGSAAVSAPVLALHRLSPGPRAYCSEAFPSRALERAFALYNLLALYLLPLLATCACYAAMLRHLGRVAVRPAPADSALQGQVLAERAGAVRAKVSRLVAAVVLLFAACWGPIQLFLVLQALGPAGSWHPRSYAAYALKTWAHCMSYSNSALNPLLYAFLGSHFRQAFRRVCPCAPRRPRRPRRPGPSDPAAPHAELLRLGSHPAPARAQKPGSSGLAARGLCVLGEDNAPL

For the compound `CCCCCCCCCC(=O)O`, the Potency result in assay [1], in assay [2], in [3], in assay [4], in assay [5] and in [6] was “inactive” throughout. For the same compound, the Potency result in [7], in [8], in assay [9], in assay [10], in [11] and in [12] was “inactive” throughout. Also, the Potency entry in assay [13], in [14], in assay [15], in assay [16], in assay [17] and in assay [18] was “inactive” in each case.
Turning to `Cc1ccc(C)c(S(=O)(=O)O)c1`, the Potency entry in assay [1], in [2], in assay [3], in assay [4], in [5] and in assay [6] was “inactive” in each case. The Potency entry in assay [7], in assay [8], in assay [9], in assay [10], in [11] and in assay [12] was “inactive” in each case. The Potency result in assay [13], in assay [14], in [19], in assay [15], in assay [16] and in [20] was “inactive” throughout. Further, the Potency entry in [17] and in [18] was “inactive” each time.
As to `CC(=O)OC[C@H]1O[C@@](COC(C)=O)(O[C@H]2O[C@H](COC(C)=O)[C@@H](OC(C)=O)[C@H](OC(C)=O)[C@H]2OC(C)=O)[C@@H](OC(C)=O)[C@@H]1OC(C)=O`, the Potency entry in [1], in assay [2], in [3], in assay [4], in [5] and in assay [6] was “inactive” in each case. The Potency result in assay [7], in assay [8], in assay [9], in assay [10], in [11] and in [12] was “inactive” throughout. In addition, the Potency entry in [13], in assay [14], in [19], in assay [16], in assay [17] and in assay [18] was “inactive” each time.
As to `O=C(O)c1ccc(C(=O)O)cc1`, the Potency entry in [1], in assay [2], in [3], in [4], in assay [5] and in assay [6] was “inactive” in each case. Also, the Potency entry in assay [7], in assay [8], in assay [9], in assay [10], in [11] and in assay [12] was “inactive” in each case. In addition, the Potency result in assay [13], in assay [14], in [19], in assay [15], in [20] and in assay [17] was “inactive” throughout. In addition, the Potency result in [18] was “inactive”.
As to `O=S1(=O)CC=CC1`, the Potency result in assay [1], in assay [2], in [3], in assay [4], in assay [5] and in assay [6] was “inactive” throughout. Besides, the Potency entry in assay [7], in [8], in [9], in assay [10], in assay [11] and in assay [12] was “inactive” throughout. For the same compound, the Potency entry in [14], in [19], in assay [15], in [16], in [20] and in [17] was “inactive” each time. Further, the Potency entry in assay [18] was “inactive”. In addition, the Potency in assay [13] is 37.6 µM (active) and inactive.
For `C/C=C1/CC2C=CC1C2` (configuration not stated), the Potency result in [1], in assay [2], in assay [3], in [4], in [5] and in assay [6] was “inactive” each time. Besides, the Potency entry in [7], in assay [8], in assay [9], in assay [10], in assay [11] and in assay [12] was “inactive” throughout. Further, the Potency result in assay [13], in [14], in assay [19], in assay [16], in [17] and in assay [18] was “inactive” in each case.
For the compound `CCCCC/C(C=O)=C\c1ccccc1`, the Potency result in [1], in [2], in [3], in assay [4], in assay [5] and in [6] was “inactive” throughout. In addition, the Potency result in assay [7], in assay [8], in assay [9], in [10], in [11] and in [12] was “inactive” throughout. Also, the Potency entry in assay [13], in assay [14], in assay [19], in [15], in assay [16] and in assay [20] was “inactive” each time. The Potency entry in [17] and in assay [18] was “inactive” throughout.
Turning to `CCc1cccc(O)c1`, the Potency result in assay [1], in [2], in assay [3], in assay [4], in [5] and in assay [6] was “inactive” throughout. The Potency entry in [7], in assay [8], in assay [9], in assay [10], in [11] and in assay [12] was “inactive” throughout. The Potency entry in [13], in [14], in [19], in assay [15], in assay [20] and in [17] was “inactive” throughout. Also, the Potency entry in assay [18] is “inactive”.
